# Experimental data from PubChem BioAssay AID1942 (Johns Hopkins Ion Channel Center, 2009).
# The campaign covered roughly 2,400 compounds. About 580 (24%) were called active. A selection follows. Unmarked numbers belong to inactive results.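 The calls were made as follows: active = activity change at or above the mean plus 3 SD of buffer wells without dofetilide, per plate; inactive = the rest.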
# Target: Potassium voltage-gated channel subfamily KQT member 2 (Rattus norvegicus) (UniProt O88943)
# Experiment: KCNQ2 potentiation in CHO cells – cell-based, FluxOR thallium flux, counter-screen for hERG block protector project, confirmation (AID 1942);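 also: normalized value minus buffer-control mean plus three SD of buffer wells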
# Settings: FluxOR thallium flux fluorescence, at 10 µM, stronger effect = higher value
# Chain of Potassium voltage-gated channel subfamily KQT member 2 (Rattus norvegicus) (O88943 whole entry, looked up): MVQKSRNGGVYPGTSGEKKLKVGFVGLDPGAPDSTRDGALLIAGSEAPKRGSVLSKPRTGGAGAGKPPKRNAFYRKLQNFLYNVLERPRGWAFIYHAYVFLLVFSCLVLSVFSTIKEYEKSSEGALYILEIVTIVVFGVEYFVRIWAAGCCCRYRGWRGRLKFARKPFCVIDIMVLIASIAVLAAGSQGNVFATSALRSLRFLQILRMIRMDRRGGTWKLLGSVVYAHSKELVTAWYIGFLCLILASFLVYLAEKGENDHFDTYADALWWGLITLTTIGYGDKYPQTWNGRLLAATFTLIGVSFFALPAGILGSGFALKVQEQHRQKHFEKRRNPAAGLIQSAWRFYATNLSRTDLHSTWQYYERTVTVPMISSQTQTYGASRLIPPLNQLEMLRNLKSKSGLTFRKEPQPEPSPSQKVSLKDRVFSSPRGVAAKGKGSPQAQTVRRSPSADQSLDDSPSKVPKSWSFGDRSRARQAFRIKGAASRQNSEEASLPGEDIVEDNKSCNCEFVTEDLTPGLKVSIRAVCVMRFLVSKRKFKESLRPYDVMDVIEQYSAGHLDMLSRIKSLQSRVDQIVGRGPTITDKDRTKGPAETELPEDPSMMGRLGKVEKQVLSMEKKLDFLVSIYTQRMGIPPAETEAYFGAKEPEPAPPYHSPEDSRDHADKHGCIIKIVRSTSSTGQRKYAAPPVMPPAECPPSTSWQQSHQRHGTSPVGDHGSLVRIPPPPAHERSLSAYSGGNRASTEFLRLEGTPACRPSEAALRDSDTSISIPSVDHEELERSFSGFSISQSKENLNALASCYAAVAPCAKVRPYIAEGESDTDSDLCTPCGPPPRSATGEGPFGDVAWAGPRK
row,SMILES,"activity change, less the hit threshold"
1,CCOc1ccc2nc(N3C(=O)/C(=C/c4ccccc4)NC3=S)sc2c1,-26.6%
2,CCOc1cccc(Nc2cc3n(c(=O)n2)CCc2cc(OC)c(OC)cc2-3)c1,-19.8%
3,COC(=O)c1sc(NC(=S)NC(=O)c2ccccc2C)nc1C,26.5% (active)
4,O=c1c2c3c(sc2[nH]c(=S)n1Cc1ccco1)CCC3,26.9% (active)
5,O=C(CCN1C(=O)/C(=C\C=C\c2ccccc2)SC1=S)Nc1cccc(C(=O)O)c1,-20.7%
6,CNC(=O)NC(=O)C(C)N1CCN(C/C=C/c2ccccc2)CC1 (configuration not stated),-19.2%
7,Cc1nnc(SCC(=O)Nc2nccs2)n1N,-19.4%
8,COc1ccc(-c2cc(C(=O)N3CCCC3)no2)cc1OC,2.6% (active)
9,CCc1nnc(NC(=O)CSc2nc(-c3ccccc3)cc(-c3ccc(OC)cc3)c2C#N)s1,-24.2%
10,Cc1ccc(-c2nc(CSCC(=O)N3CCOCC3)c(C)o2)cc1,-25.1%
11,c1ccc(-c2ccnc3nc(N4CCN(c5ccccc5)CC4)nn23)cc1,-26.3%
12,CCOC(=O)c1c(C)cccc1OCC(N)=O,-12.7%
13,CCc1nnc(NS(=O)(=O)c2ccc(NC(=S)NC(=O)/C=C/c3ccc(OC)cc3)cc2)s1,-7.3%
14,O=C(/C=C/c1ccccc1)CC(=O)c1ccccc1O,-15.2%
15,CCOC(=O)c1c(NS(=O)(=O)Cc2ccccc2)sc2c1CCCC2,32.5% (active)
16,CC(C)CN1C(=O)/C(=C/c2cccs2)NC1=S,83.6% (active)
17,Cc1ccc(NN=Nc2nc3c([nH]2)c(=O)n(C)c(=O)n3C)cc1,-16.4%
18,CC(C)NC(=S)NNc1nc2ccccc2s1,-19.4%
19,O=C(NN=C1c2ccccc2-c2ccccc21)c1ccccc1,0%
20,Cc1ccc2[nH]c3c(c2c1)CNCC3,-13.7%
21,Cc1cc(F)c(F)c(C(=O)N2CCOCC2)c1,-20.6%

row,SMILES,"activity change, less the hit threshold"
1,Cc1ccc(OCC(=O)Nn2cnc3ccccc32)cc1,-12.3%
2,CCOc1ccc(-n2cnc3sc(C)c(C)c3c2=O)cc1,-26.5%
3,c1ccc(-c2csc(Nc3ccc4c(c3)OCCO4)n2)cc1,-20.3%
4,CCCN(CC(=O)Nc1ccccc1C)C(=O)CCl,-25.4%
5,CCOc1ccc(NC(=S)NC(=O)c2ccco2)cc1,8% (active)
6,COc1cccc(-c2nnc(Nc3nc4c(F)cccc4s3)o2)c1,13.2% (active)
7,O=[N+]([O-])c1ccc(Nc2ccccc2F)nc1,-2.6%
8,O=C(O)CN1C(=O)c2ccc(Oc3ccc4c(c3)C(=O)N(CC(=O)O)C4=O)cc2C1=O,-11.1%
9,Cc1ccc(C(=C2C3C=CC2C2C(=O)NC(=O)C32)c2ccc(C)cc2)cc1 (configuration not stated),-17.1%
10,COc1ccccc1Nc1nnc(SCC(=O)Nc2nc(-c3ccc(F)cc3)cs2)s1,-22.3%
11,C=CCN(CC=C)C(=S)NC(=O)c1ccc(-c2ccccc2)cc1,21% (active)
12,Cc1cc2ccccn2c1C(=S)NC(=O)c1ccccc1,40.3% (active)
13,CCOC(=O)Cn1cc(C=O)c2ccccc21,-12.9%
14,CCc1ccc(NC(=S)Nc2cccc(OC)c2)cc1,-15.5%
15,C/C(=N\Nc1nc2ccccc2s1)c1ccc(Br)s1,-5.9%
16,O=C(Nc1ccccc1C(=O)O)c1ccc(NC(=O)C2CC2)cc1,-20.5%
17,C=CCN(CC=C)C(=S)NC(=O)/C=C/c1ccc(OC)cc1,-0.6%
18,Cc1cc(C(F)(F)F)n(-c2ccc(N)cc2)n1,-13.2%
19,Cn1c(=S)[nH]c2sc3c(c2c1=O)CCC(C(C)(C)C)C3 (configuration not stated),70.3% (active)
20,CCc1noc(C)c1C(=O)N1CCCC(N2CCN(c3ccccc3F)CC2)C1 (configuration not stated),-14.7%
21,O=C(NC(=S)Nc1nc2c(s1)CSc1ccccc1-2)c1ccccc1,-2.4%

row,SMILES,"activity change, less the hit threshold"
1,O=C(NC(=S)NCCc1ccccc1)c1cccc(Cl)c1,-22.4%
2,Cc1ccsc1CN(C(=O)c1ccc([N+](=O)[O-])cc1)C1CCS(=O)(=O)C1 (configuration not stated),-17.5%
3,c1ccc(-c2n[nH]c(-c3ccccn3)n2)cc1,5.9% (active)
4,Cc1ccc(/C=C2/C(=N)N3N=C(CC(=O)N4CCCC4)SC3=NC2=O)cc1,-19.5%
5,CC(C)(C)n1nnnc1C(c1cccs1)N1CCN(Cc2ccccc2)CC1 (configuration not stated),-11.7%
6,COc1ccc2ncc(OC(C)=O)cc2c1,-7.9%
7,O=c1c2ccccc2[nH]c(=S)n1C1CCCCC1,-15.1%
8,NC(=O)[C@@H]1CCCN1Cc1nc(Cc2ccccc2Cl)no1,-17.5%
9,CN1C(=O)/C(=N\OC(=O)c2cccc3ccccc23)c2ccccc21,-9.4%
10,CN(Cc1ccccc1)C(=O)CCc1ccccc1,-22.5%
11,Cn1c(/N=C/c2c(O)ccc3ccccc23)nc2ccccc21,-14.8%
12,O=[N+]([O-])c1ccc(CSc2nnc(SCc3ccc(Cl)cc3)s2)cc1,-10.9%
13,O=C(c1ccc(C(F)(F)F)cc1)C1CCCN(C(=O)CCc2ccncc2)C1 (configuration not stated),-24.8%
14,C/C(=N\NC(=O)c1cc2ccccc2cc1O)c1ccc(C)o1,30.2% (active)
15,O=C(Nc1nc(-c2ccccc2)c(-c2ccccc2)o1)c1ccc(F)cc1,9% (active)
16,Cc1nn(-c2ccccc2)c(C)c1S(=O)(=O)O,-13.9%
17,CCCCCn1c(=S)[nH]c2ncccc2c1=O,17.1% (active)
18,CCc1ccc2[nH]c(=O)c(-c3ccccc3)c(O)c2c1,-20.4%
19,CCCCc1cc(=O)oc2c(C)c(OCC(=O)NCc3ccccn3)ccc12,-13.4%
20,COc1ccccc1C(=O)COC(=O)c1ccc(-n2cnnn2)cc1,-14.7%
